Assay results: PubChem BioAssay AID624136 (Broad Institute, 2012)
The whole screen tested about 17,000 compounds, of which about 75 (0.4%) were called active. The sample holds actives, similar compounds and a random draw of the others, so the mix is not that of the screen.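 The calls were made as follows: active = compounds whose four printed spots each glow above background more than chance allows, each with a p-value under 7%; inactive = the rest.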

System: mutant tumor protein p53 (GST-tagged), Homo sapiens
Assay: small molecules binding GST-tagged mutant p53 – biochemical, small molecule microarray, anti-GST fluorescence, primary screen (AID 624136)

outcome, inactive:
C[C@@H]1CN([C@H](C)CO)C(=O)c2cccc(NC(=O)Nc3ccc(F)cc3)c2O[C@@H]1CN(C)Cc1ccc(C(F)(F)F)cc1
O=C(NCc1cccnc1)c1cnn2c(C(F)F)cc(-c3ccccc3)nc12
CNC[C@H]1OCCCC[C@@H](C)Oc2ccc(NC(=O)c3ccncc3)cc2C(=O)N([C@H](C)CO)C[C@H]1C
Cn1nnc2cc(C(=O)N(CCO)c3ccccc3)ccc21
C[C@@H]1CN([C@@H](C)CO)C(=O)Cc2cc(NC(=O)Cc3cn(C)c4ccccc34)ccc2O[C@H]1CN(C)Cc1ccc(C(=O)O)cc1
Cc1noc(C)c1S(=O)(=O)Nc1cccc2c1O[C@H](CN(C)Cc1ccc(C(F)(F)F)cc1)[C@H](C)CN([C@@H](C)CO)C2=O
CC(=O)Nc1ccccc1-c1cn(CC(=O)N2CCOCC2)nn1
CCCN(C)C[C@@H]1OCCCC[C@H](C)Oc2ccc(NS(=O)(=O)c3ccc(C)cc3)cc2C(=O)N([C@H](C)CO)C[C@@H]1C
Cc1noc(C)c1NC(=O)Nc1ccc2c(c1)C(=O)N([C@@H](C)CO)C[C@H](C)[C@@H](CN(C)C)O2
C[C@@H]1CN([C@@H](C)CO)C(=O)c2cc(N(C)C)ccc2O[C@@H](C)CCCCO[C@@H]1CN(C)C(=O)CCC(F)(F)F
CC(C)NC(=O)Nc1ccc2c(c1)C(=O)N([C@H](C)CO)C[C@H](C)[C@@H](CN(C)C(=O)CCCN(C)C)OCCCC[C@@H](C)O2
Cc1noc(C)c1S(=O)(=O)Nc1ccc2c(c1)CC(=O)N([C@@H](C)CO)C[C@H](C)[C@H](CN(C)C(=O)Nc1ccccc1)O2
CC(C)NC(=O)N(C)C[C@@H]1OCCCC[C@@H](C)Oc2ccc(NC(=O)CCCN(C)C)cc2C(=O)N([C@@H](C)CO)C[C@@H]1C
COc1ccc(S(=O)(=O)Nc2ccc3c(c2)C(=O)N([C@@H](C)CO)C[C@@H](C)[C@H](CN(C)S(=O)(=O)c2cccs2)O3)cc1
COc1ccc(NC(=O)N(C)C[C@H]2Oc3ccc(NS(=O)(=O)c4ccc(C)cc4)cc3C(=O)N([C@@H](C)CO)C[C@H]2C)cc1
COc1ccc(C(=O)CCC(=O)Nc2cccnc2)c(OC)c1
C[C@H](CO)N1C[C@H](C)[C@H](CN(C)S(=O)(=O)c2cccs2)OCCCC[C@H](C)Oc2ccc(NC(=O)CCCN(C)C)cc2C1=O
CCOC(=O)c1c(CN2CCOCC2)nc2c3ccccc3ccn12
CS(=O)(=O)N(CC(=O)Nc1ccc(F)c(F)c1)c1ccccc1F
COC(=O)c1ccccc1NC(=O)Cc1coc2cc(C)cc(C)c12
COc1ccc(-c2nnc(SCC(=O)Nc3c(C)n[nH]c3C)n2-c2ccccc2)cc1OC
C[C@H]1CN([C@@H](C)CO)C(=O)Cc2cc(NC(=O)c3ccncc3)ccc2O[C@@H]1CN(C)C(=O)Nc1ccccc1
C[C@@H]1CCCCO[C@H](CN(C)Cc2ccc3c(c2)OCO3)[C@@H](C)CN([C@H](C)CO)C(=O)c2cc(N(C)C)ccc2O1
O=C1N(CCS(=O)(=O)c2ccccc2)Cc2ccccc2[C@H]2OC(c3ccc(OCCCO)cc3)=N[C@@]12CCS(=O)(=O)c1ccccc1
C[C@H](CO)N1C[C@H](C)[C@H](CN(C)C(=O)Nc2ccc(F)cc2)Oc2ccc(NC(=O)Cc3cn(C)c4ccccc34)cc2CC1=O
C[C@H](CO)N1C[C@H](C)[C@H](CN(C)S(=O)(=O)c2ccc(Cl)cc2)Oc2c(NS(C)(=O)=O)cccc2C1=O
C[C@@H]1CN([C@@H](C)CO)C(=O)c2cc(NC(=O)Cc3ccccc3)ccc2O[C@H]1CN(C)CC1CC1
C[C@H]1CN([C@@H](C)CO)C(=O)c2cc(NC(=O)NC3CCCCC3)ccc2O[C@@H]1CN(C)C(=O)Nc1cccc2ccccc12
COc1ccccc1-c1nnc(SCC(=O)Nc2ccccc2)o1
C[C@@H]1CN([C@H](C)CO)C(=O)c2cc(NS(=O)(=O)c3ccccc3)ccc2O[C@@H](C)CCCCO[C@H]1CN(C)C(=O)C1CCCCC1
Cc1ccc(S(=O)(=O)N(C)CC(=O)Nc2ccc(C#N)cc2)cc1
C[C@H]1CN([C@@H](C)CO)C(=O)c2cccc(NC(=O)Nc3cccc4ccccc34)c2O[C@@H]1CN(C)C(=O)NC1CCCCC1
C[C@H](CO)N1C[C@H](C)[C@H](CN(C)S(=O)(=O)c2cccs2)Oc2c(NS(=O)(=O)c3ccc(Cl)cc3)cccc2C1=O
O=C(C1=C[C@H](c2csc3ccccc23)C[C@H](OCc2ccc(CO)cc2)O1)N1CCCCC1
C[C@@H]1CN([C@H](C)CO)C(=O)Cc2cc(NC(=O)Nc3ccc(F)cc3)ccc2O[C@@H]1CN(C)Cc1ccc2c(c1)OCO2
C[C@@H]1CN([C@@H](C)CO)C(=O)Cc2cc(NS(=O)(=O)c3ccc(Cl)cc3)ccc2O[C@H]1CN(C)CC1CCCCC1
CNC[C@@H]1Oc2ncc(-c3ccc(F)cc3)cc2C(=O)N([C@H](C)CO)C[C@@H]1C
CCNc1nc(NCC)nc(OCC#N)n1
CO[C@@H]1[C@@H](OC(N)=O)[C@@H](O)C(Oc2ccc3c(O)c(NC(=O)c4ccc(O)c(CC=C(C)C)c4)c(=O)oc3c2C)OC1(C)C (stereo partly specified)
COc1ccc2ncnc(NCc3ccc4c(c3)OCO4)c2c1
COc1ccc(S(=O)(=O)Nc2ccc3c(c2)CC(=O)N([C@H](C)CO)C[C@H](C)[C@H](CN(C)Cc2ccc(C(F)(F)F)cc2)O3)cc1
C[C@H]1CN([C@@H](C)CO)C(=O)Cc2cc(NC(=O)NC3CCCCC3)ccc2O[C@H]1CN(C)S(=O)(=O)c1cccs1
COc1ccc(CN(C)C[C@H]2Oc3c(NC(=O)c4cnccn4)cccc3C(=O)N([C@H](C)CO)C[C@@H]2C)cc1
COc1cc(CCC(=O)O)oc(=O)c1
C[C@H](CO)N1C[C@H](C)[C@@H](CN(C)C(=O)Nc2ccc3c(c2)OCO3)Oc2ccc(NS(=O)(=O)c3ccc(Cl)cc3)cc2C1=O
Cc1ccccc1-c1nnc(SCC(=O)Nc2ccc(S(N)(=O)=O)cc2)n1C
CC(C)(C)c1cn2c3ccccc3nc2n1CCN1CCOCC1
CNC[C@H]1Oc2ccc(NS(=O)(=O)c3ccccc3)cc2CC(=O)N([C@H](C)CO)C[C@@H]1C
CC(C)NC(=O)Nc1ccc2c(c1)C(=O)N([C@@H](C)CO)C[C@@H](C)[C@H](CN(C)C)OCCCC[C@H](C)O2
NC(CC(=O)Nc1ccc(Cl)cc1)C(=O)O (stereo unspecified)
C[C@@H]1CN([C@@H](C)CO)C(=O)c2cccc(NC(=O)c3ccncc3)c2O[C@@H]1CN(C)CC1CC1
C[C@@H]1CN([C@@H](C)CO)C(=O)c2cccc(NS(=O)(=O)c3cn(C)cn3)c2O[C@@H]1CN(C)Cc1ccc(Cl)c(Cl)c1
COc1ccc(CN(C)C[C@H]2Oc3c(NC(=O)C4CCCCC4)cccc3C(=O)N([C@@H](C)CO)C[C@H]2C)cc1
CC(=O)Nc1ccc(NC(=O)CN(c2ccc(I)cc2)S(C)(=O)=O)cc1
CN(CCc1ccccn1)S(=O)(=O)c1ccc2c3c(cccc13)C(=O)N2
CNC[C@@H]1OCCCC[C@@H](C)Oc2ccc(NS(C)(=O)=O)cc2C(=O)N([C@H](C)CO)C[C@@H]1C
CCN1CCOC(CC(=O)Nc2ccc3c(c2)OCCO3)C1=O (stereo unspecified)
C[C@@H]1CN([C@H](C)CO)C(=O)c2cc(NC(=O)Cn3cnnn3)ccc2O[C@@H]1CN(C)CC1CC1
C[C@@H]1CN([C@@H](C)CO)C(=O)c2cc(NS(=O)(=O)c3ccccc3)ccc2O[C@@H](C)CCCCO[C@@H]1CN(C)S(=O)(=O)c1cccs1
O=C(Cn1cnc([N+](=O)[O-])n1)Nc1c(Cl)cccc1Cl
COc1ccc(CN(C)C[C@H]2Oc3c(NS(=O)(=O)c4ccc(Cl)cc4)cccc3C(=O)N([C@H](C)CO)C[C@H]2C)cc1
Cn1c(COc2ccccc2)nnc1SCc1nc2ccccc2c(=O)[nH]1
Cc1noc(C)c1NC(=O)N(C)C[C@H]1Oc2c(NC(=O)c3nc4ccccc4s3)cccc2C(=O)N([C@@H](C)CO)C[C@@H]1C
COc1ccc(CN(C)C[C@H]2Oc3c(NC(=O)NC4CCCCC4)cccc3C(=O)N([C@@H](C)CO)C[C@@H]2C)cc1
Cc1noc(C)c1NC(=O)N(C)C[C@@H]1OCCCC[C@@H](C)Oc2ccc(NC(=O)C3CCCCC3)cc2C(=O)N([C@H](C)CO)C[C@@H]1C
CC1(C)C[C@H](O)C[C@@]2(C)[C@H]1[C@H](O)C=C1COC(=O)[C@@]12O
C[C@@H]1CN([C@H](C)CO)C(=O)c2cccc(NC(=O)Nc3cccc4ccccc34)c2O[C@@H]1CN(C)C(=O)Nc1ccc(F)cc1
C[C@@H]1CC[C@]2(C(=O)O)CC[C@]3(C)C(=CCC4[C@@]5(C)CC[C@H](O)[C@](C)(C(=O)O)C5CC[C@]43C)C2[C@]1(C)O (stereo partly specified)
C[C@H]1CN([C@@H](C)CO)C(=O)c2cccc(NC(=O)Nc3ccccc3)c2O[C@@H]1CN(C)S(C)(=O)=O
COc1ccc(CN(C)C[C@H]2Oc3c(NC(=O)c4ccncc4)cccc3C(=O)N([C@H](C)CO)C[C@@H]2C)cc1
Cc1cc(C(=O)Nc2cccc3c2O[C@@H](CN(C)Cc2ccc(C(=O)O)cc2)[C@H](C)CN([C@@H](C)CO)C3=O)n(C)n1
